Assay outcomes: PubChem, several laboratories
Rows were chosen to be rich in hits. Some 3.4% of all compounds tested hit in one or more screens of this group.
proKLK7 act – proKLK7 (human) activation, primary screen. P49862. purified proKLK7, EDANS-DABCYL substrate fluorescence; 100% is mature enzyme control, 0% vehicle. activation, % at 7 µM. actives 0.9% (n = 370,000). AID 652039;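 active = activation above the mean of all tested compounds plus 3 SD, computed per campaign excluding outliers beyond control limits, cut at about 13% in these data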
ADAM17 inh – inhibits human ADAM17. P78536. AID 720648. actives 0.83% (n = 370,000). inhibition, % at 6.95 µM. recombinant ADAM17, EDANS/DABCYL FRET peptide cleavage;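 active = inhibition above the mean of compounds lying between control limits plus 3 SD, set per campaign, cut at about 8.5% in these data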
Target sequence (P78536 215-824 limits assumed): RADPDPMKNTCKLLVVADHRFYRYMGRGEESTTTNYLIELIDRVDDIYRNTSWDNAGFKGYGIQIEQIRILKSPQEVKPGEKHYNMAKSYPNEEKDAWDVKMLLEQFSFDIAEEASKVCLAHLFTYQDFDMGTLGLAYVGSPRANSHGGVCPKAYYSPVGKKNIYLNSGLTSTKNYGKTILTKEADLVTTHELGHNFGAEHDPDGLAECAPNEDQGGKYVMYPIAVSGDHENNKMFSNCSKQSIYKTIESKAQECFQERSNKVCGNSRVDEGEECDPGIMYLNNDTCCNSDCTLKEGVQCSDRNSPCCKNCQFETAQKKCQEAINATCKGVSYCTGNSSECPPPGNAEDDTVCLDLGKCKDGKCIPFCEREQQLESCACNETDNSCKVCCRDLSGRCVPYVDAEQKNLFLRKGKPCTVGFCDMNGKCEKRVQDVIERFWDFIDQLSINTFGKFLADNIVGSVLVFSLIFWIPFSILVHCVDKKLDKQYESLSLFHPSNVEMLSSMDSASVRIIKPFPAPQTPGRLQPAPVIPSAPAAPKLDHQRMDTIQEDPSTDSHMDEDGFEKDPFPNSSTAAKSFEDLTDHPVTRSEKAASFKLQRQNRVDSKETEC
ADAM10 inh – inhibitors of human ADAM10; recombinant ADAM10, EDANS/DABCYL FRET peptide cleavage, 3 h; inhibition, % at 7 µM; actives 0.62% (n = 370,000); AID 720582;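 active = inhibition above a per-campaign cutoff equal to the mean of compounds falling between control-based bounds plus 3 SD, cut at about 20% in these data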
HGIII-sPLA2 inh – Blocks human group III sPLA2 activity; Q9NZ20; QFRET BODIPY PC-A2 liposome hydrolysis, fluorescence; inhibition, % at 12.2 µM; actives 0.56% (n = 370,000);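 active = inhibition above mean plus 3 SD of compounds lying within the high and low control bounds, cut at about 19% in these data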
NRP1-CendR mod – alters CendR peptide binding to human NRP-1; FAM-RPARPAR peptide binding to NRP-1, fluorescence polarization; inhibition, % at 25 µM; actives 0.85% (n = 360,000); AID 602438;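 active = inhibition or corrected inhibition above about 18%, plus a signal ratio from 0.5 to 1.5, limit read from the data, passing the limit was not always enough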
ADAM10 confirm – human ADAM10 inhibition, confirmation | shares compounds with ADAM10 inh | ADAM10 QFRET peptide cleavage, EDANS fluorescence | inhibition, % at 6.95 µM | actives 1% (n = 2,100) | AID 743208;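 active = inhibition above about 20% chosen separately for each screening run, limit read from the data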
ADAM17 counter – ADAM17 inhibition, counter-screen for ADAM10 exosite hits | actives 0.5% (n = 2,100) | shares compounds with ADAM10 inh | inhibition, % at 6.95 µM | ADAM17 QFRET peptide cleavage, EDANS fluorescence;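 active = mean triplicate inhibition above the solvent-only control wells' mean plus 3 SD, cut at about 12% in these data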
Each line names hits and unclear results; the compound was inactive in the other large screens (follow-up assays come after a bar, where shown).

Cn1cccc1Cc1nnc(SCC(=O)Nc2ccccc2)n1-c1ccc(F)cc1	ADAM10 inh 79 | ADAM10 confirm inactive | ADAM17 counter inactive
COc1ccc(Cl)cc1NC(=O)CN(C)C(=O)c1sc2ccccc2c1Cl	ADAM10 inh 24 | ADAM10 confirm inactive | ADAM17 counter inactive
Cc1cccc(C(=O)NN2C(=O)C3C(c4ccccc4)C=CC(c4ccccc4)C3C2=O)c1 (stereo not given)	ADAM10 inh 20 | ADAM10 confirm inactive | ADAM17 counter inactive
C/C(=N\NC(=O)c1cc(-c2ccccc2)nc2ccccc12)c1ccc(Cl)cc1	none (no result: NRP1-CendR mod)
CC(O)(c1ccc(F)c(F)c1)c1nc(-c2cc(F)cc(F)c2)cs1 (stereo not given)	ADAM10 inh 20 | ADAM10 confirm inactive | ADAM17 counter inactive
COc1ccc(-n2c(Cc3cccn3C)nnc2SCC(=O)Nc2ccc(Cl)cc2)cc1	ADAM10 inh 86 | ADAM10 confirm inactive | ADAM17 counter inactive
O=C(NCc1n[nH]c(=S)n1-c1cccc(C(F)(F)F)c1)c1ccc(S(=O)(=O)N2CCCC2)cc1	none
COC(=O)[C@]12C[C@H](CC(=O)N3CCN(C(=O)c4ccco4)CC3)C(=O)N(Cc3cccc4ccccc34)C1=C[C@H](C1CCCC1)O[C@@H]2C	ADAM10 inh 20.6 (no result: NRP1-CendR mod) | ADAM10 confirm inactive | ADAM17 counter inactive
COCCCN1C(=O)[C@H](CC(=O)N2CCSCC2)[C@]2(C(=O)OC)CCCCC=C12	none (no result: NRP1-CendR mod)
COc1cccc(COC(=O)C2CCN(S(=O)(=O)c3ccc(C)cc3C)CC2)c1OC	ADAM10 inh 24 | ADAM10 confirm inactive | ADAM17 counter inactive
Cc1ccccc1-n1c(Cn2c(=O)sc3ccccc32)nnc1SC(C)C	ADAM10 inh 78 | ADAM10 confirm inactive | ADAM17 counter inactive
COC(=O)[C@]12CCCCC=C1N(Cc1ccc(OC)cc1)C(=O)[C@@H]2CC(=O)N1CCN(C(=O)C2CC2)CC1	none (no result: NRP1-CendR mod)
CC(=O)c1cc(-c2cccc(C(C)C)c2)c(=O)n2c1CCC2	none (no result: NRP1-CendR mod)
Cc1sc2ncnc(NCCCO)c2c1C	none
COCCCNC(=O)Cn1cc2c(n1)CCC(C)C2 (stereo not given)	ADAM10 inh 87 | ADAM10 confirm inactive | ADAM17 counter inactive
Cc1c(C(C)(C)O)[nH]c2ccc(C(F)(F)F)cc12	none
CC(C)c1cc(C(C)C)c(S(=O)(=O)N2CCCC(C(=O)N3CCN(Cc4ccccc4)CC3)C2)c(C(C)C)c1 (stereo not given)	none (no result: NRP1-CendR mod)
O=S(=O)(Nc1ccc2c(c1)OCCO2)c1ccc(Br)s1	ADAM10 inh 21 | ADAM10 confirm inactive | ADAM17 counter inactive
Cc1nc(-c2cccc(NC(=O)c3cccs3)c2)cs1	none
COC(=O)C1CN(C(=O)OC(C)(C)C)C2=C1C(=O)CC(C)(C(=O)OC(C)(C)C)C2 (stereo not given)	none (no result: NRP1-CendR mod)
O=C(NC1CCCCC1)[C@H](CSCc1ccccc1)N1Cc2ccccc2C1=O	ADAM10 inh 22 | ADAM10 confirm inactive | ADAM17 counter inactive
COC(=O)[C@]12C[C@H](CC(=O)NCc3ccccc3)C(=O)N(Cc3cccc4ccccc34)C1=C[C@H](C(C)C)O[C@@H]2C1CC1	ADAM10 inh 23 (no result: NRP1-CendR mod) | ADAM10 confirm inactive | ADAM17 counter inactive
CC(C)C[C@H](NC(=O)c1[nH]cnc1C(=O)N[C@@H](C)c1ccccc1)C(=O)OC(C)(C)C	ADAM10 inh 24 | ADAM10 confirm inactive | ADAM17 counter inactive
CN1CCN(c2nc(-c3ccccc3)cc(C(F)(F)F)n2)CC1	none
COc1ccc(C(=O)N2CC3(CC(c4cccc(NC(=O)COc5ccc(Cl)cc5)c4)=NO3)C[C@@H]2C(N)=O)cc1 (stereo not given in full)	ADAM10 inh 23.0 | ADAM10 confirm inactive | ADAM17 counter inactive
CCOc1ccc(C(NC(=O)CC)c2c(O)ccc3ccccc23)cc1 (stereo not given)	none
Clc1ccc(-c2nnc(SCc3cccc4ccccc34)n2-c2ccc(Cl)cc2)cc1	none (no result: NRP1-CendR mod)
COc1ccccc1NC(=O)C/C(C)=N/NC(=O)c1ccccn1	none
Cc1ccsc1/C=N/NC(=O)c1nnn(-c2nonc2N)c1CN(C)c1ccccc1	ADAM10 inh 21.8 | ADAM10 confirm inactive | ADAM17 counter inactive
O=C(Oc1cccc(NC(=O)c2ccco2)c1)c1cccc(S(=O)(=O)N2CCCCC2)c1	ADAM10 inh 21 | ADAM10 confirm inactive | ADAM17 counter inactive
COC(=O)c1cc(-c2cc(Cl)ccc2OC)c(=O)n2c1CCC2	none (no result: NRP1-CendR mod)
Cc1ccc(NCCN(C)C)c2c(=O)c3cc(O)ccc3sc12	none
CCOC(=O)[C@]12CCCC3=C1N(CCC3)C(=O)[C@@H](CC(=O)NCCc1ccccc1OC)C2	none (no result: NRP1-CendR mod)
O=C(NCc1c(F)cccc1F)C1CCC(CNS(=O)(=O)c2cccc3cccnc23)CC1 (stereo not given)	none (no result: NRP1-CendR mod)
CC(=O)N(/N=C1\Sc2ccccc2C1=O)c1ccccc1C	ADAM10 inh 77 | ADAM10 confirm inactive | ADAM17 counter inactive
CSCCC(NC(=O)c1ccccc1)C(=O)OCC(=O)Nc1ccc(C)c(Cl)c1 (stereo not given)	ADAM10 inh 32 | ADAM10 confirm inactive | ADAM17 counter inactive
Cc1c(C2(O)CCCCC2)[nH]c2ccc(C(F)(F)F)cc12	ADAM10 inh 20 | ADAM10 confirm inactive | ADAM17 counter inactive
CN1CC=C2C(C#N)=C(N)C(C#N)(C#N)[C@H](c3ccoc3)[C@H]2C1	none (no result: proKLK7 act, ADAM17 inh, ADAM10 inh, HGIII-sPLA2 inh)
CO[C@@H]1[C@H](O)CC[C@]2(O)CN(c3ccccc3)[C@](C)([C@H](O)CC=C(C)C)[C@@H]12	none (no result: NRP1-CendR mod)
CC(O)(c1ccc(F)c(F)c1)c1nc(-c2ccc(F)c(Cl)c2)cs1 (stereo not given)	ADAM10 inh 22 | ADAM10 confirm inactive | ADAM17 counter inactive
CC(C)C[C@H](NC(=O)c1nc[nH]c1C(=O)NCc1ccccc1)C(=O)OC(C)(C)C	ADAM10 inh 22 | ADAM10 confirm inactive | ADAM17 counter inactive
CCOC(=O)[C@]12CCC=C1N(Cc1ccc(Cl)cc1Cl)C(=O)[C@H](CC(=O)NCc1ccc(OC)c(OC)c1)C2	ADAM10 inh 20.2 | ADAM10 confirm inactive | ADAM17 counter inactive
COC(=O)[C@]12C[C@H](CC(=O)NCc3ccc(OC)c(OC)c3)C(=O)N(Cc3cccc4ccccc34)C1=C[C@H](C1CCCC1)O[C@@H]2C	ADAM10 inh 24.1 (no result: NRP1-CendR mod) | ADAM10 confirm inactive | ADAM17 counter inactive
